# Measured values taken from PubChem BioAssay AID1117361 (Southern Research Institute, 2015).
# The campaign covered roughly 3,600 compounds. About 900 (25%) were called active. The rule behind the calls is not given here. A selection follows. Entries with a potency or affinity are not part of this list.
# Target: Protein Tat (Human immunodeficiency virus type 1 group M subtype B (isolate HXB2)) (UniProt P04608)
# Assay: HIV-1 Tat–TAR interaction blockers – biochemical, fluorescence polarization, FAM-labeled TAR RNA, counter-screen for Vif-APOBEC3G degradation inhibitor project, dose response (AID 1117361)
# Settings: Tat-TAR RNA binding; series mostly up to 100 µM
row,SMILES,outcome
1,O=C1CNC(=O)/C1=C/c1ccc(Br)cc1,inactive
2,CC1CC(C)CN(C(=O)COC(=O)CNS(=O)(=O)/C=C/c2ccccc2)C1 (stereo not drawn),inactive
3,CCS(=O)(=O)N1CCN(C(=O)c2cccc3ccccc23)CC1,inactive
4,CN(C)CCCNC(NC(=O)c1cccs1)C(Cl)(Cl)Cl (stereo not drawn),inactive
5,Cc1nc2c3ccccc3n(CC(=O)c3ccc(F)cc3)c(=O)n2n1,inactive
6,O=C(NC(=S)N1CCN(c2c(Cl)cccc2[N+](=O)[O-])CC1)c1cccs1,inactive
7,COc1cc2c(cc1NC(=O)CC1SC(N3CCCC3)=NC1=O)oc1ccccc12 (stereo not drawn),inactive
8,O=S(=O)(c1ccc2nc(-c3ccco3)c(-c3ccco3)nc2c1)N1CCOCC1,inactive
9,COc1ccc(N2CCN(C(=O)c3ccc(C)c(Cl)c3)CC2)cc1,inactive
10,COc1ccc(C(=O)Nc2cccc(C(=O)N3CCN(C)CC3)c2)cc1,inactive
11,COc1ccc2nc(N3CCN(C(=O)c4ccc5ncsc5c4)CC3)sc2c1,inactive
12,O=S(=O)(c1ccc(F)cc1)N(CCO)CC(O)Cn1c2ccccc2c2ccccc21 (stereo not drawn),inactive
13,Cc1c(C(=O)N2CCN(c3ccc(F)cc3)CC2)sc2nc(-c3ccccc3)cn12,inactive
14,CCS(=O)(=O)n1nc(-c2ccc(Cl)cc2)nc1SC,inactive
15,Cn1c(C(=O)NCCN2CCOCC2)cc2c(=O)n(C)c3ccccc3c21,inactive
16,COc1ccc(CNC(=O)Cn2nc(C(F)(F)F)c3c2CCC3)cc1,inactive
17,Cc1sc(NC(=O)c2ccccc2)c(C(=O)NCCN(C)C)c1C,inactive
18,CC1COCC(C)N1C1=C(Cl)C(=O)c2ccccc2C1=O (stereo not drawn),inactive
19,NC(=O)C1CCN(C2=C(Cl)C(=O)c3ccccc3C2=O)CC1,inactive
20,CCc1cc2c(=O)n(-c3ccc(C)cc3)cnc2s1,inactive
21,COc1ccc(CCNS(=O)(=O)c2ccc3c(c2)CCN3C(=O)CCC(=O)O)cc1OC,inactive
22,COc1ccc(C2C(C(=O)NCCN(C)C)c3ccccc3C(=O)N2C)cc1OC (stereo not drawn),inactive

row,SMILES,outcome
1,CCCCN(CCCC)S(=O)(=O)c1ccc(NC(=O)c2cccs2)cc1,inactive
2,[O-][n+]1onc2c1CCc1c-2nc(-c2ccccc2)n1OCc1ccccc1,inactive
3,CCN(CCCNC(=O)C1CCCN(S(=O)(=O)CC)C1)c1cccc(C)c1 (stereo not drawn),inactive
4,O=C(c1ccc2c(c1)OCCO2)C1CCN(C(=O)c2ccc(F)cc2)CC1,inactive
5,CCc1ccccc1NC(=S)N(Cc1ccc(OC)cc1)CC1CCC(C(=O)O)CC1 (stereo not drawn),inactive
6,CCn1cc(C(=O)NCc2ccc3c(c2)OCO3)c2cc(OC)c(OC)cc2c1=O,inactive
7,CCOC(=O)C1=C(CN2CCN(c3ccc(F)cc3)CC2)NC(=O)NC1c1cccs1 (stereo not drawn),inactive
8,Cc1ccc(C(=O)C2C(c3cccs3)NC(=O)NC2(O)C(F)(F)F)cc1 (stereo not drawn),inactive
9,Cn1cccc1C(=O)NC(=O)COC(=O)CC12CC3CC(CC(Br)(C3)C1)C2,inactive
10,O=C(Cc1ccccc1)Nc1scc(-c2ccccc2)c1C(=O)N1CCOCC1,inactive
11,CC1=C(C(=O)OCC(Cl)(Cl)Cl)N2C(=O)C(NC(=O)Cc3ccccc3)C2SC1 (stereo not drawn),inactive
12,CC(=O)[C@@]1(O)CC[C@H]2[C@@H]3CCC4=CC(=O)CC[C@]4(C)[C@H]3CC[C@@]21C,inactive
13,Cc1sc(-c2ccncc2)nc1OC(=O)c1ccccc1,inactive
14,COc1ccc(S(=O)(=O)NC2CC(C)(C)NC(C)(C)C2)c(C)c1C,inactive
15,Cc1sc2nc(C)n(/N=C/c3ccccc3O)c(=O)c2c1C,inactive
16,C=CCNC(=O)c1cc(=O)c2ccccc2o1,inactive
17,Cc1nn(-c2ccc(Cl)cc2)c2[nH]c(=O)c(CNCc3ccc4c(c3)OCO4)cc12,inactive
18,O=c1oc(/C=C/c2ccccc2)nc2sc3c(c12)CCC3,inactive
19,O=[N+]([O-])c1cc(C(F)(F)F)ccc1N1CCN(S(=O)(=O)c2ccc3ccccc3c2)CC1,inactive
20,COC(=O)C1=C(Nc2ccc(OC)cc2)C=C(C)C(C(=O)OC)C1c1ccc(C)cc1 (stereo not drawn),inactive
21,CC1(C)CC(NS(=O)(=O)c2ccccc2)CC(C)(C)N1,inactive
22,CC1(C)C2CCC1(C)C(NC1=NCCC1)C2 (stereo not drawn),inactive

row,SMILES,outcome
1,CC(=NCc1ccc2c(c1)OCO2)C1=C(O)c2ccccc2C1=O,inactive
2,CCCN(CCC)C(=O)c1cc(-c2ccc3c(c2)OCO3)nc2ccccc12,inactive
3,CC(OC(=O)CC1CCCC1)C(=O)Nc1ccc(Cl)cn1 (stereo not drawn),inactive
4,Nn1c(SCC(=O)NC2CCCc3ccccc32)nnc1-c1cccs1 (stereo not drawn),inactive
5,COc1ccccc1CNS(=O)(=O)c1cccc(S(=O)(=O)N2CCOCC2)c1,inactive
6,COC(=O)C1C2CCC(C2)C1C(=O)OCC(=O)c1ccc(C)cc1 (stereo not drawn),inactive
7,CC(C)CC(=O)N(c1ccc(F)cc1)C1C=CS(=O)(=O)C1 (stereo not drawn),inactive
8,O=C(CCl)N1N=C(c2ccco2)CC1c1ccco1 (stereo not drawn),inactive
9,Cc1cc(C)cc(NC(=S)NC(=O)CCN2C(=O)c3ccccc3C2=O)c1,inactive
10,CCCCOc1cccc(C(=O)NC(=S)Nc2ccc(Cl)c(C(=O)O)c2)c1,inactive
11,CCc1ccc(-c2cc(C(=O)Nc3ccc(S(=O)(=O)NC(C)=O)cc3)c3ccccc3n2)cc1,inactive
12,COc1ccc(N2CCN(c3nc4ccccc4nc3NS(=O)(=O)c3ccccc3)CC2)cc1,inactive
13,COC(=O)c1ccc(C)c(NS(=O)(=O)c2ccc(NC(C)=O)cc2)c1,inactive
14,CC(=O)Nc1ccc(S(=O)(=O)Nc2cccc(-c3nc4ccccc4o3)c2)cc1,inactive
15,COc1ccc(NCc2nnc(SCC(=O)N3CCCc4ccccc43)o2)cc1,inactive
16,O=c1oc(-c2cccnc2)nc2ccccc12,inactive
17,CC(C)(C)c1ccc(NC(=S)NCc2cccnc2)cc1,inactive
18,FC(F)Oc1ccccc1NC(=S)Nc1cccnc1,inactive
19,COc1ccc(N2C(=O)C3CCCN3C2c2ccc(C)cc2)cc1 (stereo not drawn),inactive
20,CS(=O)(=O)N1CCC(C(=O)NCCc2ccccc2)CC1,inactive
21,Cn1c(CNC(=O)C2CCCCC2)cc2cc(Cl)ccc21,inactive
22,CC(CN1CCN(C)CC1)OC(=O)c1ccccc1Cl (stereo not drawn),inactive

row,SMILES,outcome
1,COc1ccc(C)cc1NC(=O)c1[nH]c(C)c(C(C)=O)c1C,inactive
2,COc1ccccc1N1CCN(C(=O)C(F)F)CC1,inactive
3,O=C(NCc1ccc(N2CCCC2=O)cc1)NC1CCCCC1,inactive
4,Cc1ccc2nc(C3CCN(CC(=O)Nc4ccc5c(c4)OCCO5)CC3)[nH]c2c1,inactive
5,O=C1NC2(CCCCC2)NN1c1ccccc1,inactive
6,Cc1cc(C)c2c(c1)[C@@H]1C=CC[C@@H]1[C@H](c1ccc(S(=O)(=O)N3CCOCC3)cc1)N2,inactive
7,O=C(O)c1ccc2c(c1)C(c1ccccc1)OC2=O (stereo not drawn),inactive
8,CCC(C)NS(=O)(=O)c1ccc(S(=O)(=O)N(CC(=O)Nc2ccccc2)CC2CCCO2)cc1 (stereo not drawn),inactive
9,COc1ccccc1S(=O)(=O)Cc1ccc(C(=O)N2CCN(c3ccccn3)CC2)o1,inactive
10,CCN1CCN(CCCNC(=O)c2ccc3c(c2)NC(=O)c2ccccc2S3)CC1,inactive
11,CC1(C)CC(=O)C2=C(C1)N(Cc1ccc(F)cc1)C(=O)C2(NC(=O)c1cccnc1)C(F)(F)F (stereo not drawn),inactive
12,CC(=O)Nn1cc2c(=O)n(C)c(=O)n(C)c2c1,inactive
13,CCN(CC)CCN1C(=O)c2ccccc2NC1c1ccc(N(C)C)cc1 (stereo not drawn),inactive
14,COc1cc(NC(=O)c2cc3nc(C)cc(C)n3n2)c(OC)cc1Cl,inactive
15,Cc1ccc2c(c1)c(CC(=O)Nc1ccc(C)c(F)c1)c(C(=O)O)n2C,inactive
16,Nc1ccc(-c2nc3cc(N)ccc3n2CCO)cc1,inactive
17,COc1ccc(S(=O)(=O)NCc2ccccn2)c(Cl)c1Cl,inactive
18,CCN(CC)CCNC(=O)CCn1c(=S)[nH]c2cc3c(cc2c1=O)OCO3,inactive
19,C=CCn1cc(-c2ccccc2)cc(C#N)c1=O,inactive
20,Cc1ccc(CSc2nc3c(c(N(C)C)n2)CCCC3)cc1,inactive
21,CCN(CC)CCCNC(=O)CSc1nc(-c2cccs2)cc(C(F)(F)F)n1,inactive
22,COC(=O)/C=c1\sc2n(c1=O)C(C)=CC(C)(C)N=2,inactive

row,SMILES,outcome
1,CCOC(=O)CCC(=O)N1CCOCCN(C(=O)CCC(=O)OCC)CCOCC1,inactive
2,Cc1ccc(N=Cc2nc(-c3ccc(C)cc3)oc2O)cc1,inactive
3,CC(C)(C)NC(=O)CSc1nnc(-c2ccccn2)n1Cc1ccccc1,inactive
4,COc1ccc(CNC(=O)c2c(-c3cc(Cl)c(OC)c(Cl)c3)noc2C)cc1,inactive
5,OCCCNc1ncnc2c1[nH]c1ccccc12,inactive
6,CC(=O)Nc1cccc(-c2cc(-c3c(Cl)cccc3Cl)no2)c1,inactive
7,O=C(CCn1nc(-c2ccccc2)ccc1=O)N1CCCC1,inactive
8,CN1CCN(S(=O)(=O)c2ccc(NC(=S)NC(=O)c3ccc(Cl)cc3)cc2)CC1,inactive
9,Cc1cccc(OCCCC(=O)NC(C)c2ccccc2)c1 (stereo not drawn),inactive
10,CCn1c(=O)cc(N2CCC3(CC2)OCCO3)[nH]c1=O,inactive
11,Cn1cc(Cl)c(C(=O)Nc2nc3ccccc3s2)n1,inactive
12,CCC(C)(c1nnnn1-c1c(C)cccc1C)N(N=O)c1ccccc1Cl (stereo not drawn),inactive
13,CSCCC(NS(=O)(=O)c1ccc2c(c1)oc(=O)n2C)C(=O)NC1CCCc2ccccc21 (stereo not drawn),inactive
14,COc1ccc(S(N)(=O)=O)cc1C(=O)OCC(=O)NC(C)(C#N)C1CC1 (stereo not drawn),inactive
15,O=c1cc(O)nc(SCc2ccccc2Cl)[nH]1,inactive
16,CSc1nc(N)c(C#N)c(-c2ccccc2Cl)c1C#N,inactive
17,COc1ccc(C2(O)CCN(Cc3nnnn3Cc3ccc(F)cc3)CC2)cc1,inactive
18,CC(C)(C)NCCCCOc1ccc(F)cc1,inactive
19,CCOc1ccc(NC(=O)c2ccccc2NS(C)(=O)=O)cc1,inactive
20,Cc1c(O)nc(SCC(=O)Nc2ccc3c4c(cccc24)CC3)n(-c2ccc(F)cc2)c1=O,inactive
